# Compound activity (PubChem)
# DT40 TDP1 no CPT = qHTS for Inhibitors of human tyrosyl-DNA phosphodiesterase 1 (TDP1): qHTS in cells in absence of CPT; DT40 Tdp1-/- hTDP1 cells, no CPT, ATP luminescence, 48 h; Potency, µM (doses to about 46.2 µM), actives largely listed as inhibitors; hit rate 15% among 420,000; AID 686978, 2013; also: nearly all actives have a fitted effect of over 55% in size
#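 Chicken DT40 Tdp1-/- cells stably complemented with human TDP1 were seeded at 400 cells/well with DMSO in place of 20 nM camptothecin. After compound pinning, cells grew at least 48 hr at 37 °C; viability read by CellTiter-Glo luminescence.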
# HepG2 viability = HepG2 cytotoxicity, counter-screen for TGF-b inhibitors. HepG2 CAGA-GFP viability, ATP luminescence, 18 h. Potency, µM (highest dose often 46.1 µM), hits mostly cytotoxic. hit rate 0.76% among 410,000
#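 HepG2 CAGA-GFP cells (1000/well, DMEM with 1% FBS) received compound, then TGF-beta at 500 pg/mL final, and were incubated 18 hours at 37 degrees C. Viability was read by CellTiter-Glo luminescence. Media-only wells were set as complete cell-killing and DMSO as no toxicity.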
# DT40 TDP1 CPT = DT40-hTDP1 cell growth loss with CPT. chicken DT40 Tdp1-/-;hTDP1 cells + 20 nM CPT, ATP luminescence, 48 h. Potency, µM (titrated, usually from 46.2 µM), hits mostly inhibitors. hit rate 12% among 420,000. AID 686979; also: nearly all actives have a fitted effect of over 55% in size
#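 Chicken DT40 Tdp1-/- cells stably complemented with human TDP1 were seeded at 400 cells/well in medium containing 20 nM camptothecin, exposed to pin-transferred compounds, and grown at 37 °C for at least 48 hr. Viability was read as ATP luminescence.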
# IL1B secr inh = inhibitors of inflammasome signaling (IL-1 beta secretion) | THP-1 LPS/ATP IL-1B secretion, AlphaLISA, 16 h; stronger effect = lower value | activity change, % at 57.5 µM | hit rate 4.7% among 360,000; in the data active = activity change below about -50%; inconclusive = mostly about -30% to -49%
#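 THP-1 cells pretreated 1 hr with compounds (up to 57.5 uM final), then stimulated with LPS (250 ng/mL final) plus ATP (1.25 mM final); secreted IL-1B measured by AlphaLISA after 16 hr, decreased signal indicating inhibition.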
# TGFb inhibitor = blocks TGF-b signaling. HepG2 CAGA-GFP TGF-b/SMAD3 reporter, GFP fluorescence, 18 h; TGF-beta stimulated, 500 pg/mL final. Potency, µM (highest dose often 46.1 µM), hits mostly inhibitors. hit rate 1.2% among 410,000. AID 588855; also: nearly all actives have a fitted effect of over 65% in size
#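 Inhibition was scored as loss of TGF-beta-induced (500 pg/mL final, 18 hours, 37 degrees C) GFP in HEPG2 cells carrying a CAGA-GFP reporter, in DMEM with 1% FBS. Well GFP was summed per cell; Activity was normalised to unstimulated and stimulated DMSO wells, then concentration-response fitting.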
# ASM inhibitor = inhibitors of human secretory acid sphingomyelinase. placental ASM, HMU-PC fluorogenic substrate, 60 min. Potency, µM (highest dose often 57.5 µM), actives largely listed as inhibitors. hit rate 0.006% among 340,000. AID 504937
# Target sequence (P17405 47-631 limits assumed): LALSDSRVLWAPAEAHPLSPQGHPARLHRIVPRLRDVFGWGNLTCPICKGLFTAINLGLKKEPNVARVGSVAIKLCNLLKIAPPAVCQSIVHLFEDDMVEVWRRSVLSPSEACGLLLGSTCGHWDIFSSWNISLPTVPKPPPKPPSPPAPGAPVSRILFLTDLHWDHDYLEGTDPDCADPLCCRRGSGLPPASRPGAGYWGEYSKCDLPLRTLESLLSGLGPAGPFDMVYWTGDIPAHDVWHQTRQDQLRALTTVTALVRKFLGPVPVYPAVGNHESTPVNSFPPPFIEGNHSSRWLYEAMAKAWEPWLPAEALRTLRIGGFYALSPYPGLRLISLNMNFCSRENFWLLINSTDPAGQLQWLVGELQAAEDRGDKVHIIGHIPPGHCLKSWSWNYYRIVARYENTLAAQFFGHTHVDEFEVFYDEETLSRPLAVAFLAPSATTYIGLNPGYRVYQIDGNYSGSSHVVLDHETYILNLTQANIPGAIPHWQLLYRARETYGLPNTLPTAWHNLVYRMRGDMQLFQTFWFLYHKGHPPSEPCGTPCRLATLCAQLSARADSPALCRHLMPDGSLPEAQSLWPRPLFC
#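 HMU-PC0 cleavage (9 uM final) by human placental ASM, 60 min at 37 °C following 10 min compound exposure at RT; stopped at pH 10, fluorescence Ex 386/Em 447 nm.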
# A number is an active result; – = inactive; ? = inconclusive; · = no result given; [ ] = remark or other dose. Compounds with a hit are over-represented: about 19% of the library has one in this group of screens. Unless noted, calls follow the shape of the dose curve; as a rule, active = well fitted curve in the direction sought with a large enough effect; inconclusive = small, poorly fitted or top-dose-only effect, or another doubt; inactive = no such curve, though single readings can be large; an effect the other way counts as inactive or inconclusive.
SMILES,DT40 TDP1 no CPT,HepG2 viability,DT40 TDP1 CPT,IL1B secr inh,TGFb inhibitor,ASM inhibitor
O=C1NC[C@H](CCCCN2CCN(CCc3ccccc3)C(=O)C2=O)N(Cc2ccccc2)C1=O,–,·,–,–,·,·
CC(=O)Nc1c2c(nn1-c1cccc(Cl)c1)CS(=O)(=O)C2,–,–,–,–,–,–
CC1S/C(=N\N=C\c2cccc([N+](=O)[O-])c2)N(C(C)(C)C)C1=O (configuration not stated),?,–,?,–,–,–
NC(N)=NC(N)=Nc1cccc(Cl)c1,21µM,–,?,–,–,–
Cc1nn(Cc2c(F)c(F)c(F)c(F)c2F)c(C)c1NC(=O)c1ccc(COc2ccc(F)cc2)o1,20.6µM,–,16.4µM,?,?,–
Cc1nc(-c2nc(-c3c(C(=O)NNC(=O)Nc4cccc(Cl)c4)noc3C)cs2)cs1,?,–,?,–,–,–
CC(=O)c1ccc(-n2c(=O)[nH]c(=O)c3c(N)c(C(=O)c4ccc(Cl)cc4)sc32)cc1,3.66µM,–,?,–,?,–
CCOC(=O)c1cnc2c(C)cc(C)cc2c1Nc1ccc(OCc2ccccc2)cc1,–,–,–,·,–,·
COc1ccc2c(c1)OC(C)CN(CC(=O)NCc1cn[nH]c1-c1ccc(F)cc1)C2 (configuration not stated),–,·,–[9.04 µM],·,·,·
CN(C)C(=O)c1cccc(-c2cnc3c(NC=O)cc(-c4cccc(C(F)(F)F)c4)cn23)c1,8.2µM,–,8.2µM,–,?,·
O=C(Nc1nc2c(s1)CCCC2)c1cc2n(n1)C(C(F)(F)F)CC(C1CC1)N2 (configuration not stated),?,–,–,-59.6,–,–
Cc1ccc(C)c(N2CCN(C(=O)c3ccc(Cn4c(=S)[nH]c5ccc(N6CCOCC6)cc5c4=O)cc3)CC2)c1,15µM,–,?,–,–,–
Cc1ccc(SCCC(=O)Nc2ccc(Br)c(C)c2)cc1,–,–,–,-108,?,–
CC(C)n1c(SCc2cc(=O)[nH]c3ccccc23)nc2c1c(=O)n(C)c(=O)n2C,?,–,?,–,–,–
CCC1CCCCN1C(=S)Nc1cccc(S(=O)(=O)N(C)C)c1 (configuration not stated),?,–,–,–,–,–
COc1ccc(C(=O)N/N=C/c2ccc(N(C)c3ccccc3)cc2)cc1,23µM,–,?,?,–,–
Nc1ccccc1O,16µM,16µM,?,–,?,–
Cc1ccc(C(=O)OCC(=O)c2c[nH]c3ccccc23)cc1S(=O)(=O)N1CCCCC1,18µM,–,23µM,–,–,·
CCCCN(CCCC)S(=O)(=O)c1ccc(C(=O)Nc2sc3c(c2C(N)=O)CCN(CC)C3)cc1,?,–,?,·,–,·
COc1cccc(/C=C/c2nc(C#N)c(N3CCCCCC3)o2)c1,18µM,–,?,·,–,·
O=C(NCCc1nnc2n1CCN(Cc1ccc3c(c1)CCO3)CC2)c1ccco1,–,·,–,·,·,·
COc1cccc(-c2nn(-c3ccccc3)cc2CN(C)Cc2c(C)nc3ccccn23)c1,?,–,?,–,?,–
O=C(CSc1nc(-c2ccccc2)nc2c1CCCC2)c1ccc(Cl)cc1,–,–,–,·,–,·
CCCCOc1ccc(C2C(C(=O)c3ccc(C)o3)=C(O)C(=O)N2CC2CCCO2)cc1 (configuration not stated),23µM,–,?,–,–,–
Cc1nn(-c2ccc(N3CCOCC3)nn2)c(C)c1CCC(=O)Nc1ccc(F)cc1,16µM,–,–,–,–,–
SMILES,DT40 TDP1 no CPT,HepG2 viability,DT40 TDP1 CPT,IL1B secr inh,TGFb inhibitor,ASM inhibitor
Cc1c(C(=O)N(Cc2cccc(F)c2)C2CCS(=O)(=O)C2)oc2cc(Br)ccc12 (configuration not stated),18µM,–,?,·,?,·
COc1ccc(OC)c(-c2cc(C(=O)O)c3cc4ccccc4cc3n2)c1,–,–,–,–,–,·
CC(=O)Nc1ccc(NC(=O)c2cc[n+]([O-])cc2)cc1,–,–,–,–,–,–
COc1cc(C=O)c(-c2c(C=O)cc(OC)c3c2OCO3)c2c1OCO2,12µM,–,?,–,–,–
O=C(Cn1nc(-c2ccccc2)ccc1=O)N1CCCCC1,–,–,–,–,–,–
CCN1CCN(Cc2ccc(NC(=O)c3ccc(C)c(NC(=O)c4cncc(-c5cccs5)c4)c3)cc2C(F)(F)F)CC1,1.6µM,10µM,2.3µM,-110,?,–
Cc1c(CCOC(=O)c2ccc(N3CCOCC3)c([N+](=O)[O-])c2)sc[n+]1CC#N,2.6µM,–,4.6µM,-102,?,–
CC(=O)Nc1ccc(/C=C/C(=O)c2ccc3c(c2)OCCO3)cc1,?,–,?,-102,?,–
CCOc1cc(/C=C(\C#N)C(=O)Nc2ccccn2)ccc1O,–,–,–,–,–,–
CCc1nn2c(=O)cc(COC(=O)c3cccc(NC(=O)c4ccccc4C)c3)nc2s1,15µM,–,21µM,·,–,·
Cc1nn(C(=O)c2ccccc2)c(C)c1Sc1ccc(Cl)cc1,8.2µM,–,?,·,?,·
CCCCN1C(=O)/C(=C(/C#N)C(=O)N2CCCC2)c2ccccc21,21µM,–,16µM,–,–,–
CCCOc1ccc(-c2nn(-c3ccccc3)cc2/C=C2\SC(N)=NC2=O)cc1,–,–,–,–,–,–
COc1ccc(S(N)(=O)=O)cc1C(=O)OCC(=O)NC(C)(C#N)C1CC1 (configuration not stated),–,–,–,–,–,–
COC(=O)[C@]12CCCCC=C1N(CCc1ccc(OC)c(OC)c1)C(=O)[C@H](CC(=O)N1CCOCC1)C2,–,·,–,–,·,·
COCc1c(C(=O)Nc2ccc(C)c(S(=O)(=O)N3CCOCC3)c2)oc2ccccc12,?,–,?,–,?,–
N#CN=C1SCCS1,15µM,–,9.2µM,–,?,–
Cc1ccc(O)c(NC(=O)c2cccc(S(=O)(=O)N3CCCCC3)c2)c1,?,–,?,–,–,–
COc1ccc(-c2cc3nc(-c4ccccc4)cc(N4CCN(C(=O)c5ccccc5)CC4)n3n2)cc1,4.1µM,–,15µM,–,–,·
COc1ccc(N2CCN(C(=O)c3cnc(SC)nc3C)CC2)cc1,–,–,–,·,–,·
